Laboratory results taken from a collection of fitness landscapes (doi:10.1126/science.1257360).
Whole data set: some 140,000 sequences, median “enrichment ratio after two sorts for PhoP signalling” near 0, cut for the highest 2% near 11. What follows is part of a selection rich in the highest values, with near analogues and random picks from the rest.

B1: PhoQ; a variant is named by its letters at X, in order, P23837 (parent)
chain: MKKLLRLFFPLSLRVRFLLATAAVVLVLSLAYGMVALIGYSVSFDKTTFRLLRGESNLFYTLAKWENNKLHVELPENIDKQSPTMTLIYDENGQLLWAQRDVPWLMKMIQPDWLKSNGFHEIEADVNDTSLLLSGDHSIQQQLQEVREDDDDAEMTHSVAVNVYPATSRMPKLTIVVVDTIPVELKSSYMVWSWFIYVLSANLLLVIPLLWVAAWWSLRPIEALAKEVRELEEHNRELLNPATTRELTSLVRNLNRLLKSERERYDKYRTTLTDLTHSLKTPLXXLQXXLRSLRSEKMSVSDAEPVMLEQISRISQQIGYYLHRASMRGGTLLSRELHPVAPLLDNLTSALNKVYQRKGVNISLDISPEISFVGEQNDFVEVMGNVLDNACKYCLEFVEISARQTDEHLYIVVEDDGPGIPLSKREVIFDRGQRVDTLRPGQGVGLAVAREITEQYEGKIVAGESMLGGARMEVIFGRQHSAPKDE

Variants of: B1
Assay: enrichment ratio after two sorts for PhoP signalling (ratio (wild type AVST 3.29)); higher = more functional
Details: with PhoP (E. coli)

Variant	enrichment ratio
FDQC	≤ 0.25
HRRK	≤ 0.25
GSPQ	≤ 0.25
QEFG	30.8
QKFG	≤ 0.25
QQFG	20.2
QQFA	≤ 0.25
QRFG	≤ 0.25
WQFG	≤ 0.25
YSKV	≤ 0.25
PITH	≤ 0.25
YICL	3.21
AEYT	2.16
AELT	6.58
AENT	10.7
AEFT	6.27
AEVT	15.3
AAAL	4.97
AEAL	18.2
AEAT	47.1
ADAL	≤ 0.25
AEEV	2.19
AEAV	15.8
AEYV	≤ 0.25

Variant	enrichment ratio
FMVL	≤ 0.25
SFSW	≤ 0.25
TSQR	≤ 0.25
MHEF	≤ 0.25
INEK	≤ 0.25
HTRD	≤ 0.25
IMKH	≤ 0.25
GQND	≤ 0.25
FWMY	≤ 0.25
RETL	≤ 0.25
VEGG	≤ 0.25
ECSV	≤ 0.25
IAKM	≤ 0.25
AEIY	14.8
AQST	5.3
AQQY	≤ 0.25
AEAG	7.71
AEAM	5.95
AEQY	17.1
ADIY	≤ 0.25
AEAS	21.3
AEST	18.4
AEQP	≤ 0.25
ARST	≤ 0.25

Variant	enrichment ratio
ANIY	0.312
MKWE	≤ 0.25
PDNP	≤ 0.25
PQPV	≤ 0.25
INLG	2.36
DREC	≤ 0.25
VNMC	1.44
AEYI	3.12
AEAI	14.2
AERY	≤ 0.25
AEIN	1.09
AEDY	≤ 0.25
AEAN	28.2
AEKA	≤ 0.25
AEWT	22.1
AEYM	3.72
AEAY	39.2
AIWT	≤ 0.25
AEAW	≤ 0.25
ITKR	≤ 0.25
SVFT	≤ 0.25
VISK	≤ 0.25
LWWA	≤ 0.25
NMII	≤ 0.25

Variant	enrichment ratio
TPVN	≤ 0.25
FWRY	≤ 0.25
SCFG	≤ 0.25
ITNE	≤ 0.25
TRFM	≤ 0.25
GRSR	≤ 0.25
PKLW	≤ 0.25
ECFL	≤ 0.25
NQDT	≤ 0.25
AEGY	43.4
AEAA	12.1
AENY	5.26
AEAD	≤ 0.25
AEYY	≤ 0.25
AEYQ	≤ 0.25
SGEP	≤ 0.25
INCT	≤ 0.25
NFHN	≤ 0.25
NMVN	≤ 0.25
DKLH	≤ 0.25
PNLH	≤ 0.25
ANTH	6.44
ANTG	1.58
ANTC	63

Variant	enrichment ratio
ANNK	0.253
ANTK	≤ 0.25
ANFC	≤ 0.25
ANTR	≤ 0.25
ANTE	≤ 0.25
ANTS	21.1
ANTA	19.3
ANTD	≤ 0.25
ANTI	11.4
MYDG	≤ 0.25
PVQS	≤ 0.25
RRVW	≤ 0.25
HRAN	≤ 0.25
KEHR	≤ 0.25
SANM	9.22
NAVG	≤ 0.25
EVLL	≤ 0.25
KQMR	≤ 0.25
SEFQ	6.8
KYIQ	≤ 0.25
MMIQ	≤ 0.25
MEIQ	19.4
MDIQ	0.654
SEIE	≤ 0.25

Variant	enrichment ratio
YTIQ	≤ 0.25
SEIQ	22.9
STIQ	14
EGNN	≤ 0.25
NRRY	≤ 0.25
THCI	7.06
ANVR	≤ 0.25
HNSH	≤ 0.25
HYAD	≤ 0.25
LNEM	≤ 0.25
KKNT	≤ 0.25
TECN	60.8
SECN	23.5
FECN	13
GMLN	0.729
FNCN	≤ 0.25
GTCN	3.53
FQCN	≤ 0.25
FCCN	≤ 0.25
SELN	8.08
SNCN	7.42
KECN	≤ 0.25
GMCN	13.6
KSEA	≤ 0.25

Variant	enrichment ratio
VGRD	≤ 0.25
RFAS	≤ 0.25
LNVE	≤ 0.25
GWCA	≤ 0.25
ACRC	≤ 0.25
RCNS	≤ 0.25
FSFI	0.694
IGKY	≤ 0.25
SSNS	0.835
FELN	13.7
TCCN	17.6
MECN	12.6
FEWI	≤ 0.25
FELA	2.53
QECN	9.04
DCCN	≤ 0.25
VECN	≤ 0.25
NECN	≤ 0.25
MPYN	≤ 0.25
DKHY	≤ 0.25
CHTM	≤ 0.25
NPDP	≤ 0.25
DDIR	≤ 0.25
QAWS	18.4

Variant	enrichment ratio
QAWL	19.9
QAWI	≤ 0.25
NAWL	≤ 0.25
QAWM	10.8
KAWL	≤ 0.25
NGDG	≤ 0.25
NCII	≤ 0.25
YKNN	≤ 0.25
GHVH	≤ 0.25
HGGE	≤ 0.25
LYYP	≤ 0.25
LFEG	≤ 0.25
TESY	23.2
GEEY	≤ 0.25
STSY	11.6
SESY	25.4
GVSY	≤ 0.25
NESY	≤ 0.25
SRSY	≤ 0.25
SQSY	8.96
QESY	≤ 0.25
KQSY	≤ 0.25
YTSY	≤ 0.25
GESY	12.8

Variant	enrichment ratio
HTRW	≤ 0.25
TYTW	≤ 0.25
RVSE	≤ 0.25
PWWY	≤ 0.25
GELC	8.26
IGYI	≤ 0.25
YYAS	≤ 0.25
MMSY	2.46
SMSY	11.4
SDSY	≤ 0.25
KYSY	≤ 0.25
SPSY	≤ 0.25
MKSY	≤ 0.25
MESY	14.8
NMSY	≤ 0.25
SNSY	12.8
HYIP	≤ 0.25
DCSH	≤ 0.25
FTML	12
VCML	10
YYML	≤ 0.25
TYML	0.784
KCML	≤ 0.25
YCML	12.7

Variant	enrichment ratio
FPML	≤ 0.25
FCML	21.1
QPML	≤ 0.25
YTML	5.16
YCNL	≤ 0.25
TCML	16.7
ILLC	≤ 0.25
TKRF	≤ 0.25
EMVN	≤ 0.25
VCYH	≤ 0.25
HYMK	≤ 0.25
KEFY	≤ 0.25
LSFV	5.15
SLYE	≤ 0.25
TVML	1.47
FVML	13.2
NVML	≤ 0.25
EIFI	≤ 0.25
NLQN	≤ 0.25
IMRF	≤ 0.25
TCCR	13.1
TEKR	≤ 0.25
TCKR	≤ 0.25
CDCR	≤ 0.25

Variant	enrichment ratio
TECR	16.3
VECR	≤ 0.25
QFGW	≤ 0.25
KPGY	≤ 0.25
KAWY	≤ 0.25
VNCT	1.24
MEFD	≤ 0.25
AGCH	11.6
AHCH	2.08
AICH	15.1
RGCH	≤ 0.25
AQCH	32.7
NQCH	≤ 0.25
AQTH	≤ 0.25
WICH	≤ 0.25
TGCH	10.6
MICD	≤ 0.25
EHIV	≤ 0.25
FHVI	≤ 0.25
GTWL	≤ 0.25
IFFD	≤ 0.25
KVLP	≤ 0.25
LFKL	≤ 0.25
KYLI	≤ 0.25

Variant	enrichment ratio
DPLI	≤ 0.25
SILI	4.12
ATLI	15.7
SQLI	11.8
FTLI	10.3
ATLT	10.2
SPLI	≤ 0.25
STLI	12.4
ATLS	10.6
YTLI	12.8
QPLI	≤ 0.25
SDYI	≤ 0.25
CPPL	≤ 0.25
LICH	≤ 0.25
GFMC	≤ 0.25
RVDS	≤ 0.25
INFA	≤ 0.25
TVQC	4.14
FEAI	≤ 0.25
LSQY	≤ 0.25
GALA	2.12
YALI	13.3
IILI	≤ 0.25
GALS	5.05

Variant	enrichment ratio
GALI	14.1
ITLI	8.76
GTLI	15.8
KQLI	≤ 0.25
GYLI	0.357
NALI	4.49
KALI	≤ 0.25
SALI	12.2
ERQV	≤ 0.25
LRKP	≤ 0.25
KPPH	≤ 0.25
TPRP	≤ 0.25
FDPD	≤ 0.25
PKVE	≤ 0.25
RSAQ	≤ 0.25
HALI	12.2
TTLI	12.4
LTLI	0.384
CTLI	≤ 0.25
HALA	≤ 0.25
HFLI	≤ 0.25
